According to PubChem BioAssay AID1159580 (chemical genetic matrix, 2015):
About 2,000 (36%) of roughly 5,500 compounds were called active. Inconclusive results (about 18%) are left out. Cut-off read from the data, not from the text of the source: active = normalized growth mostly below about 0.91 (no sharp cut-off); inconclusive = no clear call, values can overlap the other calls; inactive = mostly above about 0.92. The list shows a part of the results.

Experiment: chemical genetic growth profiling, strain panel (AID 1159580);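 note: tested at 20 µM; growth read once vehicle control cultures reached saturation at 30 °C; 1 = growth at the plate median or of vehicle wells; lower values mean less growth of the strain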
Settings: S. cerevisiae deletion strains, growth OD

Measured: normalized growth

N[C@H](CCC(=O)NCS(=O)(=O)O)C(=O)O
inactive: locus YAL013W, strain DEP1, active compounds read low 1.01 | locus YAL040C, strain CLN3, active compounds read low 0.996 | locus YCL061C, strain MRC1 (second series), active compounds read low 1.01 | locus YDR150W, strain NUM1, active compounds read low 1 | locus YDR363W, strain ESC2, active compounds read low 1.02 | locus YER002W, strain NOP16, active compounds read low 1.02 | locus YGR078C, strain PAC10, active compounds read low 0.997 | locus YGR229C, strain SMI1, active compounds read low 1.03 | locus YMR263W, strain SAP30, active compounds read low 1.01 | locus YMR307W, strain GAS1, active compounds read low 1 | locus YNL128W, strain TEP1, active compounds read low 1 | locus YNL175C, strain NOP13, active compounds read low 0.998 | locus YNL197C, strain WHI3, active compounds read low 0.997 | locus YNL224C, strain SQS1, active compounds read low 0.986 | locus YNL322C, strain KRE1, active compounds read low 1.01 | locus YOR083W, strain WHI5 (second series), active compounds read low 0.981 | locus YPL055C, strain LGE1, active compounds read low 1.02 | locus YPL241C, strain CIN2, active compounds read low 1
